A3G deaminase = inhibitors of human APOBEC3G DNA deaminase. Q9HC16. recombinant A3G, ssDNA deamination FAM/TAMRA fluorescence. inhibition, % at 20 µM. 0.28% of 330,000 active. AID 493012;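 active = inhibition of at least 40% at 20 µM, with no more than 30% in the related APOBEC3A deaminase screen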;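 note: plate controls were DMSO wells with A3G for no effect and wells lacking A3G enzyme for full effect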
ADAM17 inh = inhibits human ADAM17. P78536. recombinant ADAM17, EDANS/DABCYL FRET peptide cleavage. inhibition, % at 6.95 µM. 0.83% of 370,000 active;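 active = inhibition above the mean of compounds lying between control limits plus 3 SD, set per campaign, cut at about 8.5% in these data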;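 note: 0% = DMSO-only wells as the low control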
A3A deaminase = blocks human APOBEC3A ssDNA deamination; P31941; recombinant A3A, FAM/TAMRA ssDNA deamination fluorescence; inhibition, % at 20 µM; 0.41% of 330,000 active;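 active = at least 40% inhibition at 20 µM here, with at most 30% in a related deaminase screen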;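 note: plate controls were A3A with DMSO for no effect and wells lacking A3A enzyme for full effect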
CendR NRP1 mod = modulators of CendR peptide binding to human neuropilin-1; FAM-RPARPAR peptide binding to NRP-1, fluorescence polarization; O14786; inhibition, % at 25 µM; 0.85% of 360,000 active; AID 602438;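 active = inhibition or corrected inhibition above about 18%, plus a signal ratio from 0.5 to 1.5, limit read from the data, passing the limit was not always enough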
ADAM10 inh = ADAM10 inhibition, QFRET primary screen; O14672; recombinant ADAM10, EDANS/DABCYL FRET peptide cleavage, 3 h; inhibition, % at 7 µM; 0.62% of 370,000 active; AID 720582;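 active = inhibition above a per-campaign cutoff equal to the mean of compounds falling between control-based bounds plus 3 SD, cut at about 20% in these data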;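 note: 0% = DMSO wells while the 100% control is not disclosed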
Target sequence (O14672 214-748 limits assumed): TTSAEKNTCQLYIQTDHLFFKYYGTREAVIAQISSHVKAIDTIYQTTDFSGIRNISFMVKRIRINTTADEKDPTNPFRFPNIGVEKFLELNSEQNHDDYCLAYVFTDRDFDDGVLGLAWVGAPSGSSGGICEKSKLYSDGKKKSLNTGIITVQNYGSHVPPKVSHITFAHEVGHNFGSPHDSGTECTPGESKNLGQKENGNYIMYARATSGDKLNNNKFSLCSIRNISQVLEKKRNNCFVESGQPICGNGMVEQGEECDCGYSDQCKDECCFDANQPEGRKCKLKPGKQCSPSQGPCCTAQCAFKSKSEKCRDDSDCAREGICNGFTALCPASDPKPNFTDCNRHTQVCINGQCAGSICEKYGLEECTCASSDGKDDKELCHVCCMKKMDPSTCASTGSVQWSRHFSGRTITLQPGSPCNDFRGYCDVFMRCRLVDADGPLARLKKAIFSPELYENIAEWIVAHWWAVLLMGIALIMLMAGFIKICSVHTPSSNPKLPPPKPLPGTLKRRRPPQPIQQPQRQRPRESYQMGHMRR
ADAM10 confirm = confirmation of inhibitors of human ADAM10; shares compounds with ADAM10 inh; 1% of 2,100 active; ADAM10 QFRET peptide cleavage, EDANS fluorescence; inhibition, % at 6.95 µM;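 active = inhibition above about 20% chosen separately for each screening run, limit read from the data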;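 note: 0% = DMSO wells and 100% = marimastat wells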
ADAM17 counter = inhibits human ADAM17 in ADAM10 exosite counter-screen; AID 743214; shares compounds with ADAM10 inh; 0.5% of 2,100 active; ADAM17 QFRET peptide cleavage, EDANS fluorescence; inhibition, % at 6.95 µM;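 active = mean triplicate inhibition above the solvent-only control wells' mean plus 3 SD, cut at about 12% in these data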;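 note: 0% = DMSO wells and 100% = marimastat wells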
ADAM10 ctr = counter-screen for ADAM17 exosite inhibitors: inhibitors of human ADAM10; shares compounds with ADAM17 inh; recombinant ADAM10, EDANS/DABCYL FRET peptide cleavage, 3 h; inhibition, % at 6.95 µM; 47% of 2,900 active;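 active = mean inhibition over the triplicate runs exceeds the activity threshold set in the earlier primary screen, cut at about 20% in these data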;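 note: 0% = DMSO wells and 100% = marimastat wells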
ADAM17 confirm = confirmation of inhibitors of human ADAM17. shares compounds with ADAM17 inh. 65% of 2,900 active. inhibition, % at 6.95 µM. recombinant ADAM17, EDANS/DABCYL QFRET peptide cleavage;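 active = mean inhibition across replicates above the hit cutoff set in the primary screen, cut at about 8.5% in these data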;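 note: 0% = DMSO wells and 100% = marimastat wells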
Active calls of the source: *; · = no result shown. A selection: hits, their analogues and other compounds. The true share with any hit is near 2.4%.

SMILES	A3G deaminase	ADAM17 inh	A3A deaminase	CendR NRP1 mod	ADAM10 inh	ADAM10 confirm	ADAM17 counter	ADAM10 ctr	ADAM17 confirm
Cc1ccc(C2CN(C)C3(C(=O)Nc4ccccc43)C23COc2ccccc2C3=O)cc1 (centres undefined)	-3.5	9.6*	2.4	40.3*	27.0*	7.5	2.8	34.9*	19.1*
O=C(Nc1ccccc1)Nc1cc(OCC(F)(F)F)cc(OCC(F)(F)F)c1	·	14.5*	·	-2.0	31.4*	9.3	2.2	28.0*	17.4*
CCOc1ccc(C(Nc2cccnc2)c2cc(Cl)c3cccnc3c2O)cc1 (centres undefined)	-5.3	14.7*	0.2	-7.3	21.7*	45.0*	15.2*	49.1*	27.8*
O=C(CCc1ccccc1)N[C@H]1[C@H](OCc2ccccc2)CCC[C@@]12C(=O)N(Cc1ccccc1)c1ccc(-c3ccccn3)cc12	·	1.1	·	·	-0.4	·	·	·	·
CC(=O)Oc1ccc(C(=O)Nc2cccc(C(=O)c3ccc(C)c(C)c3)c2)cc1	-8.2	16.4*	1.7	7.0	32.3*	5.7	1.7	14.0	12.1*
CC(C)(N[C@@H](Cc1ccccc1)C(=O)NCC(c1ccccc1)c1ccccc1)C(=O)NC1CCCCC1	·	-2.2	·	·	-7.5	·	·	·	·
O=C(Nc1ccccc1)C1=C[C@@H](c2ccc(C(F)(F)F)cc2)C[C@@H](OCc2ccc(CO)cc2)O1	-11.0	11.2*	-5.0	9.7	26.8*	7.4	2.8	12.6	10.3*
COC(=O)[C@]12C[C@H](CC(=O)NCc3cccc4ccccc34)C(=O)N(Cc3ccco3)C1=C[C@H](C(C)(C)C)O[C@@H]2C	·	9.4*	·	·	24.4*	8.0	2.9	31.6*	14.8*
CCOC(=O)CN1C(=O)N[C@@H](c2cccs2)C(C(=O)OC)=C1C	3.2	-1.0	0.7	19.1	-6.7	·	·	·	·
Cc1ccc2c(c1)C1CS(=O)(=O)N(Cc3ccccc3)C(=O)N1C2 (centres undefined)	·	-4.8	·	·	-3.8	·	·	·	·
Cc1ccc(Cl)cc1NC(=O)OCCN(C)C(=O)Nc1cc(Cl)ccc1C	·	0.8	·	·	-0.5	·	·	·	·
COc1ccc(CN(CCC(c2ccc(F)cc2)C2CCOC(C)(C)C2)C(=O)c2ccco2)cc1 (centres undefined)	-6.9	13.9*	-1.9	13.5	21.5*	4.6	1.6	24.7*	14.9*
O=[N+]([O-])c1cc(Cl)cc(/C=N/NC(=S)Nc2ccc(S(=O)(=O)N3CCOCC3)cc2)c1O	-2.4	16.6*	-4.9	-9.7	34.8*	8.0	1.1	28.8*	17.9*
O=S(=O)(NCCOCC(F)(F)C(F)F)c1ccc2oc3ccccc3c2c1	1.2	9.5*	1.2	1.1	28.6*	1.2	0.1	31.8*	21.1*
COC(=O)c1ccc(CN(c2ccc(C(=O)O)c(O)c2)S(=O)(=O)c2ccc(Cl)c([N+](=O)[O-])c2)cc1	·	10.7*	·	-10.1	23.2*	9.1	2.6	38.6*	22.9*
Cc1ccc(S(=O)(=O)NC2c3cccc4cccc(c34)C2Sc2nncn2C)cc1 (centres undefined)	5.1	3.4	-2.5	2.8	-7.0	·	·	·	·
O=C(Nc1cccc(Cl)c1)NC1CC2CCC(C1)N2Cc1ccco1 (centres undefined)	-1.6	-2.2	2.6	-2.3	-6.7	·	·	·	·
O=C1CC/C=C\C[C@@H](CC(=O)N(CCO)Cc2ccccc2)C(=O)N2CCC[C@H]2CO1	11.8	-5.3	-2.1	-12.3	-0.9	·	·	·	·
Cc1ccc(O)c(-c2cc(-c3ccccc3C)[nH]n2)c1	-0.9	9.8*	1.1	19.9	24.4*	8.5	2.9	26.6*	12.4*
Cc1nn(C)cc1/C=N/NC(=S)Nc1ccc(Cl)cc1Cl	-5.1	2.9	5.2	-3.3	9.7	·	·	·	·
Cc1ccc2nc3c(nc2c1C)CCCC3	-7.3	-2.3	-2.8	-3.2	-7.6	·	·	·	·
CCCc1nc2ccccc2c(C(=O)OC(C)C(=O)NCc2ccc3c(c2)OCO3)c1CC (centres undefined)	-4.3	10.4*	-5.5	-1.3	26.7*	3.4	0.9	24.8*	11.6*
COc1ccc(NC(=O)c2cccc(Oc3ccc([N+](=O)[O-])cc3Cl)c2)cc1	2.5	10.4*	-2.9	2.9	21.7*	8.0	3.0	30.4*	17.8*
CCCCCOC(=O)Nc1ccc(S(=O)(=O)Nc2cccc([N+](=O)[O-])c2)cc1	-5.3	11.0*	-4.3	0.6	26.7*	2.8	2.3	23.8*	12.7*
CCOc1ccc(-n2c(SCC(=O)NN=Cc3ccc(C(=O)O)cc3)nnc2-c2cccnc2)cc1	·	1.2	·	·	-2.8	·	·	·	·
SMILES	A3G deaminase	ADAM17 inh	A3A deaminase	CendR NRP1 mod	ADAM10 inh	ADAM10 confirm	ADAM17 counter	ADAM10 ctr	ADAM17 confirm
Cc1ccc(Nc2nnc(SCC(=O)c3ccc(Br)s3)s2)c(C)c1	-4.1	8.7*	5.8	-4.5	24.1*	4.8	2.2	13.5	9.9*
COCc1cc(N2CCN(C(=O)OC(C)(C)C)C[C@H]2C)ccc1Br	·	3.8	·	·	-3.4	·	·	·	·
Cc1cc(C)c(Nc2cc(S(=O)(=O)O)c(N)c3c2C(=O)c2ccccc2C3=O)c(C)c1	·	8.7*	·	33.0	23.3*	4.0	-1.6	36.0*	17.4*
COC(=O)[C@]12C[C@H](CC(=O)NCCC(C)C)C(=O)N(Cc3cccc4ccccc34)C1=C[C@H](C(C)C)O[C@@H]2C1CC1	·	8.6*	·	·	19.9*	11.7	3.7	34.2*	21.5*
COc1ccc(CC(=O)NNC(=O)CSc2nnc(Cc3ccc(OC)cc3)n2-c2ccccc2)cc1	-5.9	0.4	-0.1	3.7	1.1	·	·	·	·
CC(=O)N1CCN(c2ccc(N3CCN(C(C)=O)[C@@H](C)C3)c(C)c2)[C@@H](C)C1	·	-1.8	·	·	-7.6	·	·	·	·
COC(=O)[C@]12C[C@H](CC(=O)NCc3cccc(C(F)(F)F)c3)C(=O)N(CCc3ccc(OC)c(OC)c3)C1=C[C@H](C(C)C)O[C@@H]2C1CC1	·	12.7*	·	·	22.3*	-0.3	0.0	22.1*	8.9*
Cc1ccc(-n2nnnc2SCC(=O)c2cc(C)n(-c3cc(C)on3)c2C)c(C)c1	-3.4	14.9*	0.2	-24.2	23.8*	3.1	1.6	18.6	10.7*
O=C1CC(=O)N(CCc2ccccc2)C(=O)N1CCc1ccccc1	0.5	12.9*	0.8	-23.7	23.6*	4.9	1.6	24.9*	9.9*
O=C(NCc1ccccc1)C1=C[C@H](c2ccc(Br)cc2)C[C@H](OCc2ccc(CO)cc2)O1	-0.9	9.9*	1.5	-18.1	20.7*	11.6	3.6	28.2*	17.6*
C[C@@H](NC(=O)C(=O)c1c[nH]c2ccccc12)c1ccccc1	-4.1	0.0	0.1	-2.4	-9.4	·	·	·	·
